The list is not random: actives were taken first. Their share in the collection is about 1.4%.
VACV mCherry inh – qHTS for Stage-Specific Inhibitors of Vaccinia Orthopoxvirus: mCherry Reporter Primary qHTS; Vaccinia virus mCherry reporter infection, fluorescence; 310,000 tested, 0.63% active; AID 720579, 2013; Potency, µM (doses to about 36.5 µM), inactives show at the highest dose activity change, negative = inhibition, most hits filed as inhibitors; calls by dose curve; tested in A549 cells; note: % is set by controls: 0 for no effect and ±100 for the full control effect; nearly all actives have a fitted effect of over 35% in size
Vaccinia Venus – qHTS for Stage-Specific Inhibitors of Vaccinia Orthopoxvirus: Venus Reporter Primary qHTS. Vaccinia virus Venus reporter expression, fluorescence. Potency, µM (top dose mostly 36.5 µM), without a hit: at the top dose activity change, negative = inhibition, hits mostly inhibitors. 330,000 tested, 0.46% active; calls by dose curve; tested in A549 cells; note: % is set by controls: 0 for no effect and ±100 for the full control effect; nearly all actives have a fitted effect of over 30% in size
AMA1 RON2 block – qHTS for Inhibitors of AMA1-RON; Towards Development of Antimalarial Drug Lead: Primary Screen. AlphaScreen AMA1-biotinylated RON2 peptide binding. Potency, µM (doses to about 58.2 µM), for inactives: top-dose activity change, negative = inhibition, hits mostly inhibitors. 360,000 tested, 0.2% active;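 note: 0% = vehicle wells and -100% = peptide control; nearly all actives have a fitted effect of over 45% in size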
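AMA1 (3D7) with his tag at 25 nM final met compounds first, then biotinylated RON2 peptide at 25 nM; detection used donor plus acceptor beads, 10 µg/mL apiece, read by AlphaScreen after 30 min at room temperature.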
AmpC inh no detg – qHTS Inhibitors of AmpC Beta-Lactamase (assay without detergent); P00811; AID 485341, 2010; Potency, µM (doses to about 57.1 µM), without a hit: at the highest dose activity change, negative = inhibition, most hits filed as inhibitors; AmpC nitrocefin hydrolysis, absorbance 480 nm, 0.0001% Triton; 330,000 tested, 0.52% active;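 note: plate controls were no compound for no effect and no enzyme for full effect; nearly all actives have a fitted effect of over 20% in size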
Target sequence (P00811 whole entry, looked up): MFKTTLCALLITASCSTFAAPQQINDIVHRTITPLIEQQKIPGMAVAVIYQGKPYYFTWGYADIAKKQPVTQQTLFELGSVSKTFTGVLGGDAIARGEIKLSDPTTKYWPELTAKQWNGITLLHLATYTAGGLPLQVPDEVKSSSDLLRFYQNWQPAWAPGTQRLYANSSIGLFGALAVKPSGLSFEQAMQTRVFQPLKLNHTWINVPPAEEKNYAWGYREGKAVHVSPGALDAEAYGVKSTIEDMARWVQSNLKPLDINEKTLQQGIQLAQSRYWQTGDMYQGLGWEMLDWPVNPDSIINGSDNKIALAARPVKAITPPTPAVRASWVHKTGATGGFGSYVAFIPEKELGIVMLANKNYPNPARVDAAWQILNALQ
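AmpC (5.3 nM in the dispensed reagent) in 20 mM phosphate pH 7.0 with 0.01% (detergent screen) or 0.0001% Triton X-100 was preincubated with compounds for 15 min at room temperature. Nitrocefin was then added from an 800 uM solution, and hydrolysis was followed at 480 nm.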
AmpC inh detg – qHTS Inhibitors of AmpC Beta-Lactamase (assay with detergent). P00811. AmpC hydrolysis of nitrocefin, absorbance 480 nm, 0.01% Triton. Potency, µM (series often up to 114 µM), inactives show at the top dose activity change, negative = inhibition, most hits filed as inhibitors. 370,000 tested, 0.041% active. AID 485294, 2010;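 note: 0% = no-compound wells and -100% = no-enzyme wells; nearly all actives have a fitted effect of over 25% in size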
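20 mM phosphate pH 7.0 + 0.01% (detergent screen) or 0.0001% Triton X-100; 5.3 nM AmpC reagent; cpd preinc 15 min RT; nitrocefin (800 uM stock) to start; A480 q20 s × 4 min; Activity was normalised to no-enzyme and no-compound control wells.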
SARS PLpro yeast – qHTS of Yeast-based Assay for SARS-CoV PLP | S. cerevisiae expressing SARS-CoV PLpro, growth rescue | Potency, µM (series often up to 32.9 µM), for inactives: at the top dose activity, positive = growth rescue, usual class: activators | 330,000 tested, 0.19% active | AID 485353, 2010; calls by dose curve; note: 0% is about no effect; nearly all actives have a fitted effect of over 55% in size
* marks the source's active call; other numbers are inactive results; i = inactive; u = inconclusive; x = not tested or not shown; [ ] = remark or other dose. Unless noted, calls come from the whole dose curve; as a rule, active = well fitted curve in the direction sought with a large enough effect; inconclusive = small, poorly fitted or top-dose-only effect, or another doubt; inactive = no such curve, though single readings can be large; an effect the other way counts as inactive or inconclusive. Potency is the fitted concentration of half-maximal effect.

SMILES | VACV mCherry inh | Vaccinia Venus | AMA1 RON2 block | AmpC inh no detg | AmpC inh detg | SARS PLpro yeast
COc1ccc(CCNC(=O)Cn2nnc(-c3ccc(Cl)cc3)n2)cc1OC | -7% | -7% | x | x | -6% | x
C=CS(=O)(=O)c1sc(Cl)c(N2CCOCC2)c1[N+](=O)[O-] | u | u | -22% | 28µM* | u | -6%
COc1ccc(C2=CC(=O)C=CC2=O)cc1 | x | x | x | 32µM* | u | -5%
CCN1CCN(Cc2ccc(NC(=O)c3cc(NC(=O)c4cc(-c5ccc(OC)cc5)n[nH]4)cc(OC)c3)cc2C(F)(F)F)CC1 | u | 10µM* | u | 55% | 4% | 1%
CN(C)C(CNC(=O)c1ccc(NC(=O)CC#N)cc1)c1ccccc1 (stereo not drawn) | -2% | -8% | -10% | -2% | 3% | -3%
COCCNC(=O)c1cn(C2CCN(C3CCCC3)CC2)nn1 | -6% | 4% | x | x | x | x
[O-][n+]1c2c(c3c4non(O)c4ccc31)CCCC2 | -4% | -2% | -1% | 10µM* | -5% | -51%
Cc1cccc(C(C)C)c1NC(=O)COC(=O)c1cccc(S(=O)(=O)N2CCc3ccccc3C2)c1 | i | -18% | -8% | 7.9µM* | -6% | -5%
CN(C)/N=C/c1cc([N+](=O)[O-])ccc1O | -28% | -9% | 67% | -18% | -1% | -10%
Clc1ccc(/C=N/Nc2nnc(Cl)c3ccccc23)cc1 | -13% | -9% | 6% | -11% | u | 2%
Cc1ccc(CNC(=O)c2cccc(Nc3nc4ccccc4n4nnnc34)c2)cc1 | 6.3µM* | 7.9µM* | x | x | -3% | x
Cc1cccc(NC(=O)c2cc([N+](=O)[O-])ccc2Cl)c1O | -6% | -8% | -6% | -31% | 0% | 0%
OC1CCN(Cc2ccc3c(c2)CN(C/C=C/c2ccco2)CCO3)CC1 | -1% | -1% | x | x | x | x
CCOC(=O)c1ccc(NC(=O)C(C)N(c2ccc(OCC)cc2)S(C)(=O)=O)cc1 (stereo not drawn) | -6% | -8% | x | x | 9% | x
Cc1cc(F)ccc1-n1nnc(C(N)=O)c1C | -2% | 1% | x | x | -1% | x
COC(=O)c1cccnc1N1CCN(c2ccccc2F)CC1 | -19% | -9% | 25% | 0.16µM* | 4% | -2%
CC(NC1=CC(=O)c2cccnc2C1=O)C(O)c1ccccc1 (stereo not drawn) | u | 10µM* | 14% | x | x | x
CCCCCCCCN1[C@@H](CC(=O)OC)c2ccc(/C=C/C(=O)OC)cc2S1(=O)=O | -4% | -19% | x | x | x | x
CCCc1nnc(NC(=O)c2cc(=O)c3ccccc3o2)s1 | -9% | -5% | x | x | 13% | x
CC1CCC(C(C)C)C(OC(=O)Cn2c(-c3ccc(Br)cc3)[n+](C)c3ccccc32)C1 (stereo not drawn) | 11µM* | 13µM* | -17% | 107% | -3% | -1%
Cc1cc(C)cc(NC(=O)Nc2ccc(N3CCCCC3)cc2)c1 | u | -28% | -8% | 16µM* | 7% | -2%
O=S1(=O)CCS(=O)(=O)C1c1ccccc1 | 11µM* | u | -4% | x | x | x
Cc1c(C)n(CCN(C)C)c2ncnc(NCc3ccccc3)c12 | -21% | -13% | 0% | 18% | 7% | 1%
CCC(=O)NC(c1ccco1)c1cc(Cl)c2cccnc2c1O (stereo not drawn) | 7.9µM* | u | -29% | -3% | -4% | -6%
CC(=O)NC(CCS(C)(=O)=O)C(=O)Nc1cccc2ccccc12 (stereo not drawn) | u | 0% | -3% | 4.5µM* | u | -5%
SMILES | VACV mCherry inh | Vaccinia Venus | AMA1 RON2 block | AmpC inh no detg | AmpC inh detg | SARS PLpro yeast
COc1ccc(C)cc1NC(=O)CSc1ccc(-c2ccccn2)nn1 | 16µM* | u | 20µM* | -1% | -8% | -16%
Clc1ccc2[nH]c3c(N4CCC5(CC4)OCCO5)ncnc3c2c1 | 8.9µM* | 8.9µM* | -1% | -4% | u | -1%
CNc1ncnc(Sc2nc(N)nc3nc[nH]c23)c1[N+](=O)[O-] | 5µM* | u | -6% | x | x | x
NCCCn1c(C(=O)c2cc(Cl)c(N)c(Cl)c2)c2ccc([N+](=O)[O-])cc2[n+]1[O-] | u | 13µM* | 3% | 30% | -11% | 8%
CCOC(=O)C1=C(COC(=O)/C=C/c2ccc(OC)cc2)NC(=O)NC1C (stereo not drawn) | u | -27% | 0% | -10% | 0% | -3%
CCOC(=O)N1CCC(NC(=O)CN2C(=O)CSc3ncccc32)CC1 | i | -3% | 2% | 28µM* | 8% | 11%
CCOC(=O)c1cc(C(=O)c2cc(Cl)ccc2O)coc1=N | -1% | 9% | 6% | 5µM* | -3% | -3%
Cc1ccc2c(Sc3ccccc3)c(C(=O)NCc3ccccc3F)[nH]c2c1 | -17% | -13% | x | x | 12% | x
O=C(NNc1ccccc1Br)C(O)(c1cccc(C(F)(F)F)c1)c1cccc(C(F)(F)F)c1 | 11µM* | u | -9%[2.32 µM] | -20% | -9% | -5%
CCN(CC)c1ccc(/C=C2\C(=O)N(c3nnc(C)c(=O)[nH]3)N=C2C)cc1 | -3% | -14% | 14µM* | 139% | 0% | -1%
COc1cc(C)c(CN2C[C@H](Sc3nc4ccccc4[nH]3)C[C@H]2C(=O)N(C)C)cc1C | i | -20% | x | x | x | x
Cc1nn(Cc2cccc(F)c2)c(C)c1NC(=O)c1ccc(COc2ccccc2Cl)cc1 | 11µM* | 13µM* | 14% | 38% | 3% | 1%
CC(NC(=O)c1cccnc1)c1nnc2n1CCN(Cc1ccc(-c3ccccc3Cl)o1)CC2 (stereo not drawn) | i | -16% | x | x | x | x
COc1cc2nc(N(C)C)c(CNCc3cccc4ccccc34)cc2c(OC)c1OC | i | -4% | x | x | x | x
CCOC(=O)c1c(C)[nH]c(C)c1S(=O)(=O)N(C)CC(=O)Nc1ccc(C)cc1Br | -14% | -1% | x | x | 1% | x
O=[N+]([O-])c1ccc(Nc2ccc3ccccc3c2)nc1 | -21% | -8% | -5% | 0.32µM* | 1% | 0%
COc1cc(NC(=O)CSc2nc(-c3ccc(C(C)C)cc3)no2)cc(OC)c1 | -22% | -22% | x | x | 2% | x

Compound activity from PubChem BioAssay.
